Where “and” joins values, the source holds several entries; their conditions need not be identical. Identical values can stand only once. Calls of active or inactive are those of the source. How the source made its calls: active means hit-call score of the fitted dose curve at least 0.9, where 1 is the maximum; inactive means score below 0.9.

This assay in a line: IUF_NPC2a_radial_glia_migration_72hr: Leibniz Research Institute for Environmental Medicine (IUF) 72-hour Neural Progenitor Cell Migration Assay for Radial Glia Migration (NPC2a) (AID 2284299). On the procedure:
IUF_NPC2-5 is a cell-based, multiplexed assay that uses hNPC, a human primary neural progenitor cells, with measurements taken at 72 or 120 hours after chemical dosing in a 96-well plate. Human neural progenitor cells (hNPC) are generated from human fetal brain cortex at gestational week (GW) 16-19. In the neural progenitor cell migration and differentiation assay (NPC2-5), hNPCs grown as spheres are plated on an extracellular matrix and migrate and differentiate out of the sphere core. The processes radial glia migration, neuronal and oligodendrocyte migration as well as neuronal differentiation, neuronal morphology and oligodendrocyte differentiation are studied using automated phase contrast imaging and automated fluorescence imaging in combination with high content image analysis. In parallel, the cell viability is assessed using an alamar blue viability assay and the cytotoxicity using a lactate dehydrogenase dependent membrane integrity assay.IUF_NPC2a_radial glia_migration_72hr is one of 12 assay components measured from the IUF_NPC2-5 assay. The migration distance of radial glia at 72 hr is assessed in um from the edge of the sphere core to the edge of the migration area based on brightfield images of each well. Therefore, each plate is scanned using a high content imaging device. Images are exported and the migration distance is measured manually in four directions using ImageJ. The mean of four measures per well is used as raw data input.Data from the IUF_NPC2a_radial_glia_migration_72hr component was analyzed at the endpoint IUF_NPC2a_radial_glia_migration_72hr in the positive analysis fitting direction relative to DMSO as the negative control and baseline of activity. Using a type of migration reporter, gain or loss-of-signal activity can be used to understand developmental effects.
Culture protocol: After the cell expansion period the cells are cultured for up to four weeks in which they are passaged every week as described in 3.6. Between one to three days after passaging spheres at a size of 0.3 mm are picked for the test method. For the assessment of neural progenitor cell migration and differentiation, the spheres are plated on poly-D-lysine/laminin coated 96-well flat bottom plates in differentiation medium (N2) to initiate migration and differentiation. Thereby one 0.3 mm big sphere is plated in the middle of a well. The differentiation medium consists of DMEM and Ham's F12 at a ratio of 3 to 1 supplemented with 1% N2 and 1% penicillin and streptomycin. Within 5 days NPCs radially migrate out of the sphere core and differentiate into radial glia cells (nestin positive), neurons (TUBB3 positive), oligodendrocytes (O4 positive) and astrocytes (GFAP positive). Cultivation during the test method is performed at 37C and 5% CO2 at a ph of 7.2-7.6.Exposure: 0.3 mm big hNPC are plated in the already prepared test conditions. Exposure starts at day 0 of differentiation and is continued over five days of differentiation until the experiment is terminated. Cells are fed with fresh medium at day 3 of differentiation. Therefore, half of the test condition solution (e.g. solvent control or compound dilution) is replaced by freshly prepared test condition solution.Test Method: Migration distance and cytotoxicity is determined after 72 hours based on brightfield images of each well. The assay is terminated by the assessment of cell viability and cytotoxicity as well as cell fixation after 120 h. Immunocytochemistry is performed for Hoechst positive nuclei, TUBB3 positive neurons and O4 positive oligodendrocytes. On the ICC images, migration after 120 hours, neuronal and oligodendrocyte number, neuronal morphology and neuron/oligodendrocyte specific migration is assessed. immunocytochemical staining (ICC) generates an image for each sphere. The plates are scanned using an automated high content imaging device and all nuclei and their positions are determined automatically based on their intensity and size. […]
With `CCOP(=O)(NC(C)C)Oc1ccc(SC)c(C)c1` (centres undefined), the call was inactive.
What is called AC50 is the midpoint of the concentration-response curve, whichever way the signal moves. `CN(C)[C@@H]1C(=O)C(C(N)=O)=C(O)[C@@]2(O)C(=O)C3=C(O)c4c(O)cccc4[C@@](C)(O)[C@H]3[C@H](O)[C@@H]12`: the AC50 is 76.1 µM (active).
Turning to `S=C1NCCN1`, the compound was classed as inactive.
The same measure, in the same setting: the result for `CCOP(=O)(OCC)Oc1cc(C)nc(C(C)C)n1` reads “inactive”; that for `CCOP(=S)(OCC)OC(Cl)C(Cl)(Cl)Cl` (centres undefined), “inactive”.
On the same count and under the same terms, the result for `COP(=O)(NC(C)=O)SC` (centres undefined) reads “inactive”.
Still for that read-out and setting: the result for `CCOC(=O)CC(SP(=O)(OC)OC)C(=O)OCC` (centres undefined) reads “inactive”; that for `CC(C)N(C(=O)SCC(Cl)=C(Cl)Cl)C(C)C`, “inactive”.
In the case of `CC1=NNC(=O)N(/N=C/c2cccnc2)C1`, the outcome was inactive.
The same measure, in the same setting: in the case of `CCCCSP(=O)(SCCCC)SCCCC` it was “inactive”; in that of `CON=C(C(=O)OC)c1ccccc1CON=C(C)c1cccc(C(F)(F)F)c1`, “inactive”.
As to `COP(=O)(OC)OC(Br)C(Cl)(Cl)Br` (centres undefined), the AC50 was 39 µM (active).
Consider `CCCSP(=O)(OCC)SCCC`, for which the result was inactive.
The same measure, in the same setting: the result for `CC(=NC#N)N(C)Cc1ccc(Cl)nc1` reads “inactive”; that for `CN1COCN(Cc2cnc(Cl)s2)C1=N[N+](=O)[O-]`, “inactive”.
On the same count and under the same terms, in the case of `C[N+]1(C)CCCCC1` it was “inactive”; in that of `CCOP(=S)(Oc1cnc(C(C)(C)C)nc1)OC(C)C` (centres undefined), “inactive”.
For `CC[C@H](C)[C@H]1O[C@]2(C=C[C@@H]1C)C[C@@H]1C[C@@H](C/C=C(\C)[C@@H](O[C@H]3C[C@H](OC)[C@@H](O[C@H]4C[C@H](OC)[C@@H](NC)[C@H](C)O4)[C@H](C)O3)[C@@H](C)/C=C/C=C3\CO[C@@H]4[C@H](O)C(C)=C[C@@H](C(=O)O1)[C@]34O)O2`, the AC50 was 2.13 µM (active) and 3.89 µM (active).
`CSC1=N[C@@](C)(c2ccccc2)C(=O)N1Nc1ccccc1`: the call was inactive.
Regarding `C=C(C)[C@H]1Cc2c(ccc3c2O[C@@H]2COc4cc(OC)c(OC)cc4[C@@H]2C3=O)O1`, the AC50 was 220 nM (active) and 4.24 nM (active).
Still for that read-out and setting: in the case of `O=[N+]([O-])c1cc(C(F)(F)F)c(Cl)c([N+](=O)[O-])c1Nc1ncc(C(F)(F)F)cc1Cl` it was 0.73 µM (active).
For the compound `CCOP(=S)(OCC)SCCSCC`, the compound was classed as inactive.
Same read-out and setting: the result for `COP(=O)(OC)C(O)C(Cl)(Cl)Cl` (centres undefined) reads “inactive”; that for `CCOP(=S)(OCC)Oc1cc(C)nc(C(C)C)n1`, “inactive”.

The values above are taken from PubChem BioAssay (EPA / NIEHS).
